Hit rate of the full screen: of about 360,000 compounds, about 11,000 (3.1%) were called active. About 2% were inconclusive and are not listed. No stated cut-off is given here; in the data, active means fluorescence intensity above about 16000; inconclusive means no clear call, values can overlap the other calls; inactive means below that. The sample as a whole holds a higher share of actives than the screen did.
Assay: compound fluorescence in toxin protease inhibitor counterscreen, primary screen, artefact control for toxin protease inhibitor project, biochemical, multiplex microsphere, HTS (AID 624483)
Details: compound autofluorescence counterscreen, microsphere flow cytometry; stronger effect = higher value

Q: For `C=CCn1c(C)cc(C2=NNC(=NCC)SC2)c1C`, which fluorescence intensity is on record?
A: 2100 (inactive)

Q: With `CC(=O)c1c(O)n(C2CCCCCC2)c(=O)[nH]c1=O` as the compound, how does the fluorescence intensity read?
A: 2970 (inactive)

Q: Which fluorescence intensity does the source give for `C=CCn1c(SCC(=O)NC(=O)Cc2ccccc2)nc2ccccc2c1=O` here?
A: 8750 (inactive)

Q: For `Cc1ccc(CC2(C)C(=O)Nc3ccc(OC(F)(F)F)cc32)cc1` (centres undefined), which fluorescence intensity is on record?
A: 3690 (inactive)

Q: For `O=C(OCC#CCSc1nnc(-c2ccncc2)o1)c1sc2ccccc2c1Cl`, which fluorescence intensity is on record?
A: 2840 (inactive)

Q: For `Cc1ccc(-c2csc(SCC(=O)Nc3cc(C)on3)n2)cc1`, which fluorescence intensity is on record?
A: 17800 (active)

Q: For `COC(=O)[C@]12CCCCC=C1N(CCC1=CCCCC1)C(=O)[C@H](CC(=O)NCC1CCCCC1)C2`, which fluorescence intensity is on record?
A: 4280 (inactive)

Q: Which fluorescence intensity does the source give for `CCN1CCN(C2CCCCC2NS(=O)(=O)c2ccc(Cl)cc2)CC1` (centres undefined) here?
A: 5580 (inactive)

Q: Which fluorescence intensity does the source give for `CC1(C)Oc2ccc3ccc(=O)oc3c2/C(=C/NCCO)C1=O` here?
A: 2160 (inactive)

Q: With `COc1cccc2cc(C(=O)NCc3ccc(C)cc3)c(=N)oc12` as the compound, how does the fluorescence intensity read?
A: 4920 (inactive)

Q: For `O=C(Nc1nnc([C@H]2C[C@H](O)[C@@H](CO)O2)s1)c1cccc(Cl)c1`, which fluorescence intensity is on record?
A: 3090 (inactive)

Q: For `CC(C)Nc1nc(NCCOc2ccccc2Cl)c2sccc2n1`, which fluorescence intensity is on record?
A: 4090 (inactive)

Q: For `CCOC(=O)c1cnn(Cc2ccccc2Cl)c1N`, which fluorescence intensity is on record?
A: 24600 (active)

Q: With `CCc1ccc2nc(Nc3ncc(C(C)=O)c(C)n3)nc(C)c2c1` as the compound, how does the fluorescence intensity read?
A: 3620 (inactive)

Q: Which fluorescence intensity does the source give for `COc1ccccc1CCNC(=O)c1cnccn1` here?
A: 16600 (active)

Q: For `CCOC(=O)C1CCN(Cc2coc3ccc(Cl)cc3c2=O)CC1`, which fluorescence intensity is on record?
A: 20400 (active)

Q: Which fluorescence intensity does the source give for `CC1(C(=O)Nc2ccc3c(c2)OCCO3)CCN1C(=O)Cc1cc(F)ccc1F` (centres undefined) here?
A: 3870 (inactive)

Q: Which fluorescence intensity does the source give for `Cc1cc(Br)ccc1SCC(=O)OCC(=O)NCc1ccc2c(c1)OCO2` here?
A: 2190 (inactive)

Q: For `CC(=O)c1cc2c(cc1N)OCO2`, which fluorescence intensity is on record?
A: 22400 (active)

Q: Which fluorescence intensity does the source give for `COc1ccc(N2CCN(CCNC(=O)Nc3cc(Cl)ccc3Cl)CC2)cc1` here?
A: 3500 (inactive)

Q: For `CC(C)(C)NC(=O)C(=O)NCc1ccncc1`, which fluorescence intensity is on record?
A: 2060 (inactive)

Q: With `CCCNC(=O)C1(C)CCN1C(=O)Cc1ccc(-c2ccccc2)cc1` (centres undefined) as the compound, how does the fluorescence intensity read?
A: 3250 (inactive)

Q: Which fluorescence intensity does the source give for `CC(C)Nc1ncnc2c1ncn2[C@H]1CN(Cc2ccncc2)C[C@@H](CO)O1` here?
A: 2910 (inactive)

Q: Which fluorescence intensity does the source give for `O=C(c1cc(-c2ccncc2)nc2ccccc12)N1CCC2(CC1)OCCO2` here?
A: 23100 (active)

Q: With `CCOc1ccccc1NC(=O)c1cccnc1` as the compound, how does the fluorescence intensity read?
A: 3020 (inactive)

Q: With `Nc1nnnn1/N=C/c1cccs1` as the compound, how does the fluorescence intensity read?
A: 21800 (active)

Q: For `COc1cccc(NC(=O)CCc2nnc3ccc(N4CCC(C)CC4)nn23)c1`, which fluorescence intensity is on record?
A: 5600 (inactive)

Q: Which fluorescence intensity does the source give for `CCc1ccc(OC2(C)CCN(CCOc3ccc(C)cc3)C2)cc1` (centres undefined) here?
A: 3880 (inactive)

Q: For `CCN(CC)C(=O)c1ccc(NC(=O)c2cc(-n3cnnc3)ccc2Cl)cc1`, which fluorescence intensity is on record?
A: 23800 (active)

Q: Which fluorescence intensity does the source give for `CCN(CC(=O)NCCc1ccccc1)S(=O)(=O)c1ccccc1` here?
A: 5110 (inactive)

Q: Which fluorescence intensity does the source give for `Cc1ccc(NC(=O)COc2ccc(/C=N\NC(=O)c3cccnc3)cc2)cc1C` here?
A: 4500 (inactive)

Q: For `CCc1nc2c(OCc3ccccc3)cccn2c1N(C)C(=O)c1ccco1`, which fluorescence intensity is on record?
A: 2960 (inactive)

Q: For `c1ccc(CSc2nnc(-c3ccco3)c(-c3ccco3)n2)cc1`, which fluorescence intensity is on record?
A: 20900 (active)

Q: With `Cc1ccccc1N1CCN(CC(=O)NCc2ccc(Cl)cc2)CC1` as the compound, how does the fluorescence intensity read?
A: 4200 (inactive)

Q: For `Cc1cccc(-c2cnc(C(O)c3ccc4ccccc4c3)[nH]2)c1` (centres undefined), which fluorescence intensity is on record?
A: 3610 (inactive)

Q: With `CCN(CC(=O)NCCc1ccccc1)S(=O)(=O)c1ccc(C)cc1` as the compound, how does the fluorescence intensity read?
A: 2180 (inactive)

Q: Which fluorescence intensity does the source give for `CCOC(=O)c1sc(NC(=O)CSc2nc(C)cc(C(F)(F)F)n2)c(C#N)c1C` here?
A: 20700 (active)

Q: Which fluorescence intensity does the source give for `CCC1(CC)NC(=O)N(Cc2nc3ccccc3s2)C1=O` here?
A: 3380 (inactive)

Q: With `O=C(NC1CCCCCCC1)c1cccs1` as the compound, how does the fluorescence intensity read?
A: 3700 (inactive)

Q: With `CC1(C(=O)NCc2ccco2)Cc2c(-c3ccc4c(c3)OCO4)ccnc2O1` (centres undefined) as the compound, how does the fluorescence intensity read?
A: 4110 (inactive)

Q: For `COC(=O)c1ccc(CN2CCC(CO)(Cc3ccc(OC)cc3)CC2)cc1`, which fluorescence intensity is on record?
A: 3600 (inactive)

Q: Which fluorescence intensity does the source give for `Cc1cc2c(cc1C)N1C(=O)c3cc4ccccc4cc3NC(=O)C1C(=O)N2` (centres undefined) here?
A: 5850 (inactive)

Q: With `Nc1c(-c2ccc(F)cc2)cnc2ncnn12` as the compound, how does the fluorescence intensity read?
A: 6020 (inactive)

Q: For `COc1ccc(OC)c(S(=O)(=O)NCCC(C)C)c1`, which fluorescence intensity is on record?
A: 4230 (inactive)

Q: With `O=S1(=O)CC(N2CCN(CCO)CC2)CN1C1CCCC1` (centres undefined) as the compound, how does the fluorescence intensity read?
A: 5290 (inactive)

Q: Which fluorescence intensity does the source give for `Cc1ccsc1-c1cc(C(=O)O)c2c(ccc3ccccc32)n1` here?
A: 3620 (inactive)

Q: For `CC(C)NC(=O)C1(C)CCCCCN1C(=O)c1ccc(-c2ccccc2)cc1` (centres undefined), which fluorescence intensity is on record?
A: 3730 (inactive)

Q: Which fluorescence intensity does the source give for `COc1c(C)cc(C(O)c2ncc(-c3cccc(C(F)(F)F)c3)[nH]2)cc1C` (centres undefined) here?
A: 2880 (inactive)

Q: With `COc1ccc(S(=O)(=O)NCc2ccc(C(=O)N(C)Cc3ccco3)cc2)cc1` as the compound, how does the fluorescence intensity read?
A: 10900 (inactive)

Q: For `CCc1nnc(NS(=O)(=O)c2ccc(NC(=S)NC(=O)c3cccs3)cc2)s1`, which fluorescence intensity is on record?
A: 3630 (inactive)

Q: For `CCOC(=O)[C@]12CCC=C1N(CCC1=CCCCC1)C(=O)[C@H](CC(=O)NCc1ccc(C)o1)C2`, which fluorescence intensity is on record?
A: 5770 (inactive)

Q: Which fluorescence intensity does the source give for `O=C(N1CCOCC1)N(Cc1ccccc1)c1ccccn1` here?
A: 3710 (inactive)

Q: For `Cc1ccc(C(=O)O)cc1S(=O)(=O)NCC1CCCO1` (centres undefined), which fluorescence intensity is on record?
A: 8490 (inactive)

Q: For `O=C(COc1ccc([N+](=O)[O-])cc1Cl)Nc1ccc2[nH]c(=O)[nH]c2c1`, which fluorescence intensity is on record?
A: 4100 (inactive)

Q: For `COCCCNc1ccn2nc(-c3ccc(CC(C)C)cc3)cc2n1`, which fluorescence intensity is on record?
A: 3740 (inactive)

Q: With `Cc1cc(NC(=O)[C@H](C)NC(=O)c2ccco2)ccc1Br` as the compound, how does the fluorescence intensity read?
A: 3700 (inactive)

Q: Which fluorescence intensity does the source give for `COC(=O)c1sc2ncccc2c1OCc1ccc(Cl)cc1Cl` here?
A: 23500 (active)

Q: For `OC(c1ccc(Cl)cc1)c1ncc(-c2ccc(Cl)cc2)[nH]1` (centres undefined), which fluorescence intensity is on record?
A: 3850 (inactive)

Q: Which fluorescence intensity does the source give for `COC(=O)c1ccc2nc(-c3ccc(F)cc3)c(Cc3ccc(C)cc3)n2c1` here?
A: 7460 (inactive)

— PubChem BioAssay AID624483 (NMMLSC, 2012)
